B2AR arrestin ag: ADRB2 beta-arrestin recruitment; P07550; HTLA Tango cells, beta-arrestin recruitment, luciferase luminescence, 18 h; Potency, µM (titrated, usually from 46.1 µM), usual class: activators; 44,000 tested, under 10 active;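 also: potency is read from the fitted curve at half-maximal effect; 0% = DMSO and full agonism = EC100 isoproterenol or metaproterenol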
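Ligand-induced beta-arrestin recruitment to recombinant beta2-AR is measured via a tTA-driven luciferase reporter in Tango cells after 18 hr compound exposure at 37 degrees C. Concentrations span up to 46 microM.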
HTT promoter inh: HTT promoter inhibition | HEK293 HTT promoter firefly luciferase reporter, 24 h | Potency, µM (top dose mostly 57.5 µM), for inactives: at the top dose activity change, negative = inhibition, hits mostly inhibitors | actives 0.93% (n = 48,000) | AID 1508623; also: potency is read from the fitted curve at half-maximal effect; nearly all actives have a fitted effect of over 50% in size
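HEK293 Fluc reporter, 2,500 cells/well, 24 h pre-culture; cpds up to 57.5 uM final, 24 h 37 degrees C; Dual-Glo, 10 min RT; normalized vehicle = 0%, zero RLU = -100%.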
TSG101-PTAP inh: TSG101-PTAP interaction inhibition, HIV-1 budding. Q99816. Fluorescence polarization, FITC-PTAP peptide/Tsg101, 20 min. Potency, µM (top dose mostly 115 µM), most hits filed as inhibitors. 44,000 tested, under 10 active. AID 1347069; also: potency is read from the fitted curve at half-maximal effect; 0% is about no effect
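Fluorescence polarization binding of Tsg101 binding domain (10 uM final) to FITC-labeled PTAP-motif peptide (50 nM final) in HEPES pH 7.5/NaCl/Tween 20/EDTA/TCEP buffer; 20 min at r.t. Actives by curve class, <25 µM, efficacy <60% inhibition.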
HTT-AS act: activates huntingtin-antisense promoter activity; actives 0.24% (n = 48,000); HEK293 HTT-AS promoter firefly luciferase reporter, 24 h; response scale: percent change from vehicle, -100% = no light; Potency, µM (series often up to 57.5 µM), inactives show top-dose activity change, positive = activation, hits mostly activators; also: potency is read from the fitted curve at half-maximal effect; nearly all actives have a fitted effect of over 55% in size
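HEK293 Fluc reporter, 2,500 cells/well, 24 h pre-culture; cpds up to 57.5 uM final, 24 h 37 degrees C; Dual-Glo, 10 min RT; normalized vehicle = 0%, zero RLU = -100%.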
DRV1 agonist: agonists of human resolvin D1 receptor DRV1 (GPR32). O75388. actives 2.5% (n = 48,000). CHO-K1 GPR32 beta-arrestin PathHunter luminescence, 90 min; zero percent set by DMSO-only wells. activation, % at 76.9 µM;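 active = activation of at least 60% and not above a set upper limit, about 1 call in 100 departs from these limits; inconclusive = activation of 40% to 60%, or above that upper limit; inactive = activation under 40%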; also: 0% is about no effect
Target sequence (O75388 whole entry, looked up): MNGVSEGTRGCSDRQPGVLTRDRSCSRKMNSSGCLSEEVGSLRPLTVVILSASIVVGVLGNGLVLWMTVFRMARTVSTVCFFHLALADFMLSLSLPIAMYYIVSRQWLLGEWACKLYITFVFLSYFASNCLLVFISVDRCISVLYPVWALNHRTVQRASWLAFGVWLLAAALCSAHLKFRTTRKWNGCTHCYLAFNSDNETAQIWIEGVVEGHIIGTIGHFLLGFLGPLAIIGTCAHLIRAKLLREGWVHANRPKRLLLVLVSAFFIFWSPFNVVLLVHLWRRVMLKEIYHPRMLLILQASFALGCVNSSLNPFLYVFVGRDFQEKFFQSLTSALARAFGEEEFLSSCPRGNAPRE
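PathHunter enzyme-fragment complementation, CHO-K1 GPR32 stable line; 2,500 cells/well, overnight attach; cpd 90 min 37 °C 5% CO2; detection reagent 1 h RT; chemiluminescence. DMSO = EC0.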
GALK inh: inhibitors of human galactokinase (GALK); P51570; recombinant GALK, Kinase-Glo ATP luminescence, 1 h; 44,000 tested, under 10 active; Potency, µM (highest dose often 57.5 µM), for inactives: top-dose activity, negative = inhibition, actives largely listed as inhibitors; AID 1347072;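 also: plate controls were full GALK reaction for no effect and reaction lacking GALK for full effect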
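Luminescent ATP-depletion readout (Kinase-Glo Plus, 10 min) after 1 h RT reaction of 5 nM GALK, 35 uM ATP, 100 uM galactose, pH 8.0 HEPES buffer. Decreased kinase activity scored as inhibition.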
An asterisk follows results filed as active; i = inactive; ? = inconclusive; · = no result given; ! = not confirmed by another sample; [ ] = another dose, or the depositor's remark. Sampled rows, rich in hits. Any-hit rate of the full collection: about 3.6%. Unless noted, calls follow the shape of the dose curve; as a rule, active = well fitted curve in the direction sought with a large enough effect; inconclusive = small, poorly fitted or top-dose-only effect, or another doubt; inactive = no such curve, though single readings can be large; an effect the other way counts as inactive or inconclusive.

SMILES	B2AR arrestin ag	HTT promoter inh	TSG101-PTAP inh	HTT-AS act	DRV1 agonist	GALK inh
Cc1c(Cl)ccc2sc(N3CCN(C(=O)C4CC4)CC3)nc12	i	-22%	i	-4%	76*	-1%
COC(=O)c1cc(NC(=O)c2ccc3c(c2)NC(=O)c2ccccc2S3)cc(C(=O)OC)c1	i	-20%	i	-9%	-18	-1%
COc1ccc(/C=C/C(=O)Nc2ccc3nc4c(c(Nc5ccc(OC)c(OC)c5)c3c2)CCCC4)cc1	i	?	i	-94%	-3	4%
O=c1cc(CN2CCOCC2)occ1OCCCCCSc1ccnc2cc(C(F)(F)F)ccc12	·	?	·	-39%	·	·
O=S(=O)(Nc1cccc(C(F)(F)F)c1)c1ccc(NS(=O)(=O)c2ccc3c(c2)OCCO3)cc1	i	?	i	-40%	?	-2%
CCc1ccc(NC(=O)C2CCN(c3nc(-c4ccc(OC)cc4)no3)CC2)cc1	i	?	i	-48%	-7	1%
COc1ccc(NC(=O)Nc2cccc(-c3cn4cccnc4n3)c2)cc1	i	25%	i	26%	77*	5%
CCCN(CCC)c1nc(-c2ccccc2F)nc2ccccc12	i	-7%	i	-13%	48	1%
O=C(/C=C/N1C[C@@H]2C[C@@H]1CN2c1ccccn1)c1ccccc1O	·	-11%	·	·	·	·
Cc1ccc(NC(=O)c2cnc3cc(C)ccn3c2=O)c(C)c1	i	58%	i	3.5µM*	-1	4%
Cc1ccc(NC(=O)CCNS(=O)(=O)c2cccc3nsnc23)cc1	i	-1%	i	-7%	-25	4%
CC(=O)N1CCN(c2ccc(O)cc2)CC1	·	4%	·	-9%	42	·
COc1ccccc1N1CCN(CC(O)COc2cccc3ccccc23)CC1 (stereo not given)	·	-3%	·	-13%	97*!	·
Cc1cccc(NC(=O)CSc2nc3ccc(NC(=O)CCc4ccccc4)cc3s2)c1	i	-19%	i	-23%	30	-1%
COc1cccc(NC(=O)CSc2nnc(-c3cccc(OC)c3)o2)c1	i	60%	i	14µM*	78*	-7%
O=C(Nc1ccc(F)cc1)c1ccc2c(c1)NC(=O)c1ccccc1S2	i	·	i	·	76*	11%
Cn1c(SCc2ccc(F)cc2)nc2ccc(C(=O)NCc3ccc(F)cc3)cc21	i	25µM*	i	-62%	3	0%
Cc1nc2cc(-c3ccccc3)nn2c(C)c1CCC(=O)N1CCN(c2ccccc2)CC1	i	2.5µM*	i	-67%	0	0%
Cc1ccc(C)c(NC(=O)Cn2c(=O)oc3cc(S(=O)(=O)NCc4ccccc4)ccc32)c1	i	?	i	-33%	72*	-13%
CCn1cc(C(=O)N2CCN(c3cccc(C(F)(F)F)c3)CC2)c2cc(OC)c(OC)cc2c1=O	i	-15%	i	-19%	18	7%
COc1cccc(CN2C(=O)c3ccccc3C2C(=O)NCCc2ccc(OC)c(OC)c2)c1 (stereo not given)	i	-7%	i	-11%	-10	1%
Cc1ccc(C)c2sc(N3CCN(C(=O)c4ccco4)CC3)nc12	i	0%	i	-21%	88*	2%
CCc1nn2c(=O)cc(COC(=O)c3ccccc3)nc2s1	i	43%	i	4µM*	-50	6%
Cc1cccc(N2CCN(C(=O)c3c(C)oc4ncnc(N5CCCCC5)c34)CC2)c1C	i	?	i	-24%	85*	2%
O=C(c1cc2c(Cl)nc3ccccc3c2s1)N1CCCCC1	i	3%	i	21%	49	1%

Bioassay records deposited in PubChem by National Center for Advancing Translational Sciences (NCATS).
